Values joined by “and” are separate entries in the source; they are usually repeats but may differ in a detail not shown here. Identical values can stand only once. Inconclusive results are not listed. A call without a number means that no potency is given here. The source holds several records for some structures; these can differ, active in one and inactive in another. Active and inactive are the calls of the source. The call rests on the fitted dose curve; in most records, active means well fitted curve in the direction sought with a large enough effect in the repeat runs; inconclusive means weak or mixed curves; inactive means no such curve, though single readings can be large; an effect the other way counts as inactive or inconclusive.
Experiments:
[1] = biological target: Cytochrome P450 2C19 (Homo sapiens) (UniProt P33261); assay: Cytochrome P450 Family 2 Subfamily C Member 19 (CYP2C19) small molecule antagonists: luciferase reporter qHTS assay (AID 1671197); conditions: P450-Glo CYP2C19 enzyme, luciferin luminescence, 1 h; series mostly up to 115 µM; further: nearly all actives have a fitted effect of over 65% in size; further: potency means the concentration at half of the fitted maximal effect
Summary of the method: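 Quantitative high-throughput screen of the Tox21 library using CYP2C19 with proluciferin substrate. Reaction: NADPH regeneration, 37C, 1 h, after 10 min compound preincubation at room temperature. Readout: luminescence.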

[2] = biological target: Cytochrome P450 2C9 (Homo sapiens) (UniProt P11712); assay: Cytochrome P450 Family 2 Subfamily C Member 9 (CYP2C9) small molecule antagonists: luciferase reporter qHTS assay (AID 1671198); conditions: P450-Glo CYP2C9 enzyme assay, luciferin luminescence; series mostly up to 115 µM; further: nearly all actives have a fitted effect of over 50% in size; further: potency means the concentration at half of the fitted maximal effect
Summary of the method: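 Enzyme-substrate mix preincubated with compound 10 min at room temperature; reaction started with NADPH regeneration solution, 1 h 37C. Luminescent luciferin product read after 20 min detection reagent.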

[3] = biological target: Cytochrome P450 1A2 (Homo sapiens) (UniProt P05177); assay: Cytochrome P450 Family 1 Subfamily A Member 2 (CYP1A2) small molecule antagonists: luciferase reporter qHTS assay (AID 1671199); conditions: P450-Glo CYP1A2 enzyme, luciferin luminescence, 1 h; series mostly up to 115 µM; further: nearly all actives have a fitted effect of over 50% in size; further: potency means the concentration at half of the fitted maximal effect
Summary of the method: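 Signal from luciferin formed by CYP1A2 from a proluciferin substrate is read as luminescence, expressed in relative luminescence units. Compounds sit with enzyme 10 min, NADPH-driven reaction runs 1 h, all at room temperature.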

[4] = biological target: Cytochrome P450 3A4 (Homo sapiens) (UniProt P08684); assay: Cytochrome P450 Family 3 Subfamily A Member 4 (CYP3A4) small molecule antagonists: luciferase reporter qHTS assay (AID 1671201); conditions: P450-Glo CYP3A4 enzyme, luciferin luminescence, 1 h; series mostly up to 115 µM; further: nearly all actives have a fitted effect of over 50% in size; further: potency means the concentration at half of the fitted maximal effect
Summary of the method: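 Luminescent readout (RLU) proportional to CYP3A4 activity, from luciferin generated off a proluciferin substrate. Enzyme–substrate mix plus compound 10 min at room temp, NADPH regeneration 1 h, detection reagent 20 min.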

[5] = biological target: Voltage-gated inwardly rectifying potassium channel KCNH2 (Homo sapiens) (UniProt Q12809); assay: Human Ether-a-go-go-Related Gene (hERG) channel small molecule antagonists: fluorescence cell-based qHTS assay (AID 1671200); conditions: hERG-U2OS cells, FluxOR thallium flux fluorescence; series mostly up to 76.8 µM;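 further: hERG-expressing U2OS cells given a thallium stimulus after FluxOR II dye loading; nearly all actives have a fitted effect of over 50% in size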
Summary of the method: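 Read-out: thallium influx as a surrogate for potassium, tracked as fluorescence (480 nm ex/540 nm em) every second for 2 min after Stimulus Buffer addition in dye-loaded hERG-U2OS cells.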

Sequence of Voltage-gated inwardly rectifying potassium channel KCNH2 (Homo sapiens) (Q12809 whole entry, looked up): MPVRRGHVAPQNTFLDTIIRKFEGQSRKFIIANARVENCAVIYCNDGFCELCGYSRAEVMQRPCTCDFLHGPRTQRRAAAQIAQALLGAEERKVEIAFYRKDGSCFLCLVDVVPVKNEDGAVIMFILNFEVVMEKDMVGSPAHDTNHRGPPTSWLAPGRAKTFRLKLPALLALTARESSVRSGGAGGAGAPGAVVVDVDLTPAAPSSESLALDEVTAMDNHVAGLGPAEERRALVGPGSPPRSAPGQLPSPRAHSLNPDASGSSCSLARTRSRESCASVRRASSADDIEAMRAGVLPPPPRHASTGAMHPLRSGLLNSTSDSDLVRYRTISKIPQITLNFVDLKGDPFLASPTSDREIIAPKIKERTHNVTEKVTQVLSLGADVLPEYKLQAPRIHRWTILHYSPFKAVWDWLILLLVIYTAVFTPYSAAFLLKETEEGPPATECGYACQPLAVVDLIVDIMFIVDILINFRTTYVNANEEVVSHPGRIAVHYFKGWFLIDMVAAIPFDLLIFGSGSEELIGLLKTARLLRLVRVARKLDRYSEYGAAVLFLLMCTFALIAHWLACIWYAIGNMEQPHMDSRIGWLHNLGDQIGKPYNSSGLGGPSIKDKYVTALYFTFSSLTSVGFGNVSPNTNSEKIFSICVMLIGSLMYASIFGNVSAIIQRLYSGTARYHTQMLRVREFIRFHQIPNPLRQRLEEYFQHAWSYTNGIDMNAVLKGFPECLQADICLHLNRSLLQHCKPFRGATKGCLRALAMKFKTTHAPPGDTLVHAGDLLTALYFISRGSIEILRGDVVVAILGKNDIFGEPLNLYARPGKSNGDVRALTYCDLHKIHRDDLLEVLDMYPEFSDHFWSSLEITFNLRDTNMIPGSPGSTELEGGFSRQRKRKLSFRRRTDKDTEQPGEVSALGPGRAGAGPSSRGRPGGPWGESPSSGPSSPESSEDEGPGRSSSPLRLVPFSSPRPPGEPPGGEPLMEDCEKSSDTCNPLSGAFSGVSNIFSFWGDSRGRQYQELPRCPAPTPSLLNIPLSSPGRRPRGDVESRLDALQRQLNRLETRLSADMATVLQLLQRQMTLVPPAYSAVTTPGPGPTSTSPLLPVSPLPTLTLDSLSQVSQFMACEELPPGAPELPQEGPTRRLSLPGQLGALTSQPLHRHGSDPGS
Sequence of Cytochrome P450 2C19 (Homo sapiens) (P33261 whole entry, looked up): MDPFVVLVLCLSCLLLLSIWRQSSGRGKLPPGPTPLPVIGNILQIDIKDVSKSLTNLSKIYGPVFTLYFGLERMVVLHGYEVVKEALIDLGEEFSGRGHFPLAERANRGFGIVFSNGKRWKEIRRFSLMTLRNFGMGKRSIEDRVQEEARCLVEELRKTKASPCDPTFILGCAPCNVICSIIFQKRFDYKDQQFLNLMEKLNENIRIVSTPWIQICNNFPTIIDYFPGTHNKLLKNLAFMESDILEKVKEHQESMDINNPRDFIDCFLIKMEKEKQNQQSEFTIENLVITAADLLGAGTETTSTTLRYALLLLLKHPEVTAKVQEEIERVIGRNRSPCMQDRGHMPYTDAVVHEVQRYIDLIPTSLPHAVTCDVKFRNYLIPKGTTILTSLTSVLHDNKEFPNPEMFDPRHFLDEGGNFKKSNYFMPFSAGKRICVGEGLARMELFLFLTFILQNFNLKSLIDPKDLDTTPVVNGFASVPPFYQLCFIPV
Sequence of Cytochrome P450 3A4 (Homo sapiens) (P08684 whole entry, looked up): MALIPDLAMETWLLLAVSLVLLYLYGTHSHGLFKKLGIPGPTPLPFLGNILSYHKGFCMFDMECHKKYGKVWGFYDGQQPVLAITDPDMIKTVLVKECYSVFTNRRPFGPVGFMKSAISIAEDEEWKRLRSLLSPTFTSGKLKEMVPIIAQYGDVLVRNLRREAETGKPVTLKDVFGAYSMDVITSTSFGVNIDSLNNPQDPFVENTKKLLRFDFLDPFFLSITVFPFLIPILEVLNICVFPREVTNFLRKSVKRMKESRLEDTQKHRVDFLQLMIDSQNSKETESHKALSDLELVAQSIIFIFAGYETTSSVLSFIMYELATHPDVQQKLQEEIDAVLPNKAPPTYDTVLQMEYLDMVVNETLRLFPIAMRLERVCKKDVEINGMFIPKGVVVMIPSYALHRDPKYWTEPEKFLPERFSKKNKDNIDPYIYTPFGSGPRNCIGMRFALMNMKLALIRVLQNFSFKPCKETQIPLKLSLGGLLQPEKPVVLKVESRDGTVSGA
Sequence of Cytochrome P450 2C9 (Homo sapiens) (P11712 whole entry, looked up): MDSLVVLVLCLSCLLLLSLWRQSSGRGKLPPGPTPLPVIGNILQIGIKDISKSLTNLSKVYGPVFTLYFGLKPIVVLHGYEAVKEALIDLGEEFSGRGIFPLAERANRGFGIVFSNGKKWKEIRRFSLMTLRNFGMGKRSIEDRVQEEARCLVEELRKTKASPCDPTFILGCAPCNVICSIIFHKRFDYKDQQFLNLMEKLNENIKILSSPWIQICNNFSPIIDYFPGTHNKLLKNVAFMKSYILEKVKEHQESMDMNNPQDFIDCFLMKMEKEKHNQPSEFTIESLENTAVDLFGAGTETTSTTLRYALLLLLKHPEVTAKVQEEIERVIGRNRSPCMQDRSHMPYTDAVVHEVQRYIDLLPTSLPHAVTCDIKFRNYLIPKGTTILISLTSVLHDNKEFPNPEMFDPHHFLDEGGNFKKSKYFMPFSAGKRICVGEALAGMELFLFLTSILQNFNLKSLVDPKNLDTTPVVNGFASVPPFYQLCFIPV
Sequence of Cytochrome P450 1A2 (Homo sapiens) (P05177 whole entry, looked up): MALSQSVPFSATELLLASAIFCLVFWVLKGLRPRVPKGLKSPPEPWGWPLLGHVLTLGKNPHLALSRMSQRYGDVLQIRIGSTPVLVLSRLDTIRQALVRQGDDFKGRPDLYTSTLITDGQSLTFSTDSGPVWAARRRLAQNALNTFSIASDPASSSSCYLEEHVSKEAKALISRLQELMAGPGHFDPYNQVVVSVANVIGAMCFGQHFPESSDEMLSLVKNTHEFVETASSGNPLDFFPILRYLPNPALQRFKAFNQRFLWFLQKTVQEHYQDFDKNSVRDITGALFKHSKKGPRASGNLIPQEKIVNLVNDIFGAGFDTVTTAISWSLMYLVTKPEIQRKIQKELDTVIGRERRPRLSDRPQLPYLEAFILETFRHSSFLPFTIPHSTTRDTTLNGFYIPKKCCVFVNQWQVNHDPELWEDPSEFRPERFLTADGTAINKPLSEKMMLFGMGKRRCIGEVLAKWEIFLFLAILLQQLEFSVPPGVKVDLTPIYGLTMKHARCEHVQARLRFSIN

Row | SMILES | Potency [1] | Potency [2] | Potency [3] | Potency [4] | Potency [5]
1 | CCC(=O)O[C@H]1[C@H](O[C@@H]2[C@@H](C)[C@H](O[C@H]3C[C@@](C)(OC)[C@@H](O)[C@H](C)O3)[C@@H](C)C(=O)O[C@H](CC)[C@@](C)(O)[C@H](O)[C@@H](C)C(=O)[C@H](C)C[C@@]2(C)O)O[C@H](C)C[C@@H]1N(C)C | 47.1 µM (active) and inactive | 37.4 µM (active) and inactive | inactive | 265 nM (active) and 2.75 µM (active) | –
2 | CCCCCCCC/C=C\CCCCCCCC(=O)O | 71.4 µM (active) and inactive | inactive | inactive | inactive | inactive
3 | C[C@]12C=CC(=O)C=C1CC[C@H]1[C@@H]3C[C@@H](O)[C@](O)(C(=O)CO)[C@@]3(C)C[C@H](O)[C@@]12F | – | 20 µM (active) | inactive | inactive | inactive
4 | C=CC(C)(O)CCC=C(C)C (stereo unspecified) | inactive | – | inactive | inactive | –
5 | CC(C)(C)c1cccc(C(C)(C)C)c1O | 55.1 µM (active) and inactive | – | 39 µM (active) and 63.3 µM (active) | inactive | –
6 | OCCNCCO | inactive | – | – | inactive | –
7 | O=S1(=O)CCCO1 | inactive | inactive | – | inactive | inactive
8 | C[C@]12CC[C@@H]3c4ccc(O)cc4CC[C@H]3[C@@H]1CC[C@@H]2O | 7.95 µM (active) and 5.64 µM (active) | inactive | – | inactive | –
9 | CN(C)/N=N/c1nc[nH]c1C(N)=O | inactive | – | inactive and 34.7 µM (active) | inactive | –
10 | CC/C(=C(/CC)c1ccc(O)cc1)c1ccc(O)cc1 | – | – | – | – | inactive
11 | CC(=O)[C@H]1CC[C@H]2[C@@H]3CC=C4C[C@@H](O)CC[C@]4(C)[C@H]3CC[C@]12C | inactive | – | inactive | inactive | –
12 | CCCCCCOCCOCCO | – | – | – | – | inactive
13 | CC1(C)C(C=C(Cl)Cl)C1C(=O)OCc1cccc(Oc2ccccc2)c1 (stereo unspecified) | 7.91 µM (active) and 3.17 µM (active) | 15.8 µM (active) and 8.94 µM (active) | – | inactive | inactive
14 | Nc1ccc(O)c(N)c1 | 35.3 µM (active) and 35.6 µM (active) | 35.3 µM (active) and 71 µM (active) | – | 63.3 µM (active) | inactive
15 | CNC[C@H](O)c1ccc(O)c(O)c1 | – | – | – | – | inactive
16 | O=C(O)CCCCCCCCCCCC(=O)O | 17.6 µM (active) and 39.9 µM (active) | – | – | inactive | inactive
17 | COC(=O)C(C)Oc1ccc(Oc2ncc(C(F)(F)F)cc2Cl)cc1 (stereo unspecified) | 40.4 µM (active) and 39.9 µM (active) | inactive | – | inactive | –
18 | c1ccc2cc3ccccc3cc2c1 | 41.2 µM (active) and 79.6 µM (active) | – | 653 nM (active) and 502 nM (active) | inactive | inactive
19 | C[C@]12CC[C@@H]3c4ccc(O)cc4CC[C@H]3[C@@H]1CC[C@H]2O | 4.06 µM (active) and 17.8 µM (active) | 11.4 µM (active) and inactive | – | inactive | –
20 | [O-]/[N+](=N\O)c1ccccc1 | 62.7 µM (active) and 39.9 µM (active) | – | 22.2 µM (active) and 25.2 µM (active) | inactive | –

Row | SMILES | Potency [1] | Potency [2] | Potency [3] | Potency [4] | Potency [5]
21 | C=C[C@@]1(C)CC(=O)[C@]2(O)[C@@]3(C)[C@@H](O)CCC(C)(C)[C@@H]3[C@H](O)[C@H](OC(C)=O)[C@@]2(C)O1 | 39.9 µM (active) | – | inactive | – | inactive
22 | [Na+] | – | inactive | – | inactive | inactive
23 | COC(=O)c1ccc(C)cc1 | inactive | inactive | – | inactive | inactive
24 | c1ccc2ncccc2c1 | inactive | – | inactive and 35.6 µM (active) | inactive | –
25 | CC(C)=CCO | inactive | – | inactive | inactive | –
26 | CC(C)[N+](C)(CCOC(=O)C1c2ccccc2Oc2ccccc21)C(C)C | inactive | inactive | – | inactive | inactive
27 | NC[C@H](O)c1ccc(O)c(O)c1 | – | – | inactive | inactive | inactive
28 | COc1ccc(-c2coc3cc(O)cc(O)c3c2=O)cc1 | 20.2 µM (active) and 28.3 µM (active) | – | 32 µM (active) and 35.6 µM (active) | 20.2 µM (active) and 35.6 µM (active) | –
29 | C=C[C@H]1CN2CC[C@H]1C[C@@H]2[C@@H](O)c1ccnc2ccc(OC)cc12 | – | – | inactive | – | –
30 | CCCCCCCCCCCCCO | 71.8 µM (active) and 36.9 µM (active) | – | inactive and 26.1 µM (active) | inactive | –
31 | CCC/C=C/C=O | 19.5 µM (active) | – | inactive | inactive | inactive
32 | NCCN | – | inactive | inactive | 81.2 µM (active) and inactive | inactive
33 | CN1CCOCC1 | – | – | – | – | inactive
34 | CN(Cc1cnc2nc(N)nc(N)c2n1)c1ccc(C(=O)N[C@@H](CCC(=O)O)C(=O)O)cc1 | inactive | – | inactive | inactive | –
35 | NCCS(=O)(=O)O | – | – | – | – | inactive
36 | Cc1cccc(Nc2ccccc2C(=O)O)c1C | inactive | 31.7 µM (active) and 30.9 µM (active) | – | inactive | –
37 | CCC(Cc1c(I)cc(I)c(N)c1I)C(=O)O (stereo unspecified) | inactive | 30.7 µM (active) and 30.9 µM (active) | – | inactive | –
38 | Nc1ccc2c(O)cc(S(=O)(=O)O)cc2c1 | 79.8 µM (active) and 50.2 µM (active) | 71 µM (active) | inactive | inactive | –
39 | CC1=CC(C)(C)Nc2ccccc21 | 75.6 µM (active) | 12.3 µM (active) | inactive | 2.75 µM (active) | –
40 | C[N+](C)(C)CCO | inactive | inactive | – | – | inactive

From PubChem BioAssay (Tox21)
